Test results reported in PubChem BioAssay (Tox21).
Inconclusive results are not listed. Calls of active or inactive are those of the source. Unless noted, the call rests on the fitted dose curve; in most records, active means well fitted curve in the direction sought with a large enough effect in the repeat runs; inconclusive means weak or mixed curves; inactive means no such curve, though single readings can be large; an effect the other way counts as inactive or inconclusive.

Key:
[1] = qHTS assay to identify small molecule antagonists of the estrogen receptor beta (ER-beta) signaling pathway - cell viability counter screen (AID 1259382);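 further: HEK293T cells carrying ER-beta-UAS-bla reporter stimulated with estradiol; series mostly up to about 92 µM; nearly all actives have a fitted effect of over 55% in size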
How it was run: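 Luminescent ATP read-out (CellTiter-Glo, 30 min, RT) taken in the same wells as the bla reporter assay. HEK293T ER-beta-UAS-bla cells in 2% charcoal-stripped FBS were exposed to compounds with 1nM E2 for 16 hr at 37C.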

[2] = target: Estrogen receptor (Homo sapiens) (UniProt P03372); experiment: qHTS assay to identify small molecule agonists of the estrogen receptor alpha (ER-alpha) signaling pathway in the presence of an antagonist (AID 1259383; calls by dose curve; further: top concentration of the series differs between compounds; nearly all actives have a fitted effect of over 15% in size)
Sequence of Estrogen receptor (Homo sapiens) (P03372 whole entry, looked up): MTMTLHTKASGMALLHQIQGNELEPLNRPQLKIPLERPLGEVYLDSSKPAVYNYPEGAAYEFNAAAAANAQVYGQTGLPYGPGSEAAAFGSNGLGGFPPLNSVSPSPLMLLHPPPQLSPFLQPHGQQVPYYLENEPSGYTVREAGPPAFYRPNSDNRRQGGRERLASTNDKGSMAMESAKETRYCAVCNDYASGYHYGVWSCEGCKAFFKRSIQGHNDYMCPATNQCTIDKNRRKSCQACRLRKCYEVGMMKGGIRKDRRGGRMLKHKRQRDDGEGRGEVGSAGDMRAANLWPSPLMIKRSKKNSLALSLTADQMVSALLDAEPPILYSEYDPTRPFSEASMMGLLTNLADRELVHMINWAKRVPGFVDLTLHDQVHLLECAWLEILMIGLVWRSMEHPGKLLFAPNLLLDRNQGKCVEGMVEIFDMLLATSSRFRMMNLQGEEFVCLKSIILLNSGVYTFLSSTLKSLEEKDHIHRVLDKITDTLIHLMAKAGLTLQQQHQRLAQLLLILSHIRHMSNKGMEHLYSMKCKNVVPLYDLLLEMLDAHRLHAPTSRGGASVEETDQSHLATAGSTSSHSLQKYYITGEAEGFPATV
How it was run: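 Luciferase luminescence (ONE-Glo, 30min at room temperature) measured in VM7Luc4E2 cells after 22hr compound exposure at 15 concentrations, with 10.0nM ICI-182,780 final present; cells express endogenous ER-alpha and carry four EREs upstream of luciferase.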

[3] = qHTS assay to identify small molecule agonists or antagonists of the thyroid stimulating hormone receptor (TSHR) signaling pathway - wild type cell line counter screen (AID 1259384; calls by dose curve)
How it was run: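 Wild-type Hek293 cells, 800/well, 18 h at 37C, then compound with Ro20-1724 for 30 min RT. cAMP by HTRF (cAMP-d2/anti-cAMP cryptate), 1 h RT, fluorescence read. 15 concentrations, triplicates.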

[4] = target: Thyrotropin receptor (Homo sapiens) (UniProt P16473); experiment: qHTS assay to identify small molecule antagonists of the thyroid stimulating hormone receptor (TSHR) signaling pathway (AID 1259385; calls by dose curve; further: nearly all actives have a fitted effect of over 20% in size)
Sequence of Thyrotropin receptor (Homo sapiens) (P16473 whole entry, looked up): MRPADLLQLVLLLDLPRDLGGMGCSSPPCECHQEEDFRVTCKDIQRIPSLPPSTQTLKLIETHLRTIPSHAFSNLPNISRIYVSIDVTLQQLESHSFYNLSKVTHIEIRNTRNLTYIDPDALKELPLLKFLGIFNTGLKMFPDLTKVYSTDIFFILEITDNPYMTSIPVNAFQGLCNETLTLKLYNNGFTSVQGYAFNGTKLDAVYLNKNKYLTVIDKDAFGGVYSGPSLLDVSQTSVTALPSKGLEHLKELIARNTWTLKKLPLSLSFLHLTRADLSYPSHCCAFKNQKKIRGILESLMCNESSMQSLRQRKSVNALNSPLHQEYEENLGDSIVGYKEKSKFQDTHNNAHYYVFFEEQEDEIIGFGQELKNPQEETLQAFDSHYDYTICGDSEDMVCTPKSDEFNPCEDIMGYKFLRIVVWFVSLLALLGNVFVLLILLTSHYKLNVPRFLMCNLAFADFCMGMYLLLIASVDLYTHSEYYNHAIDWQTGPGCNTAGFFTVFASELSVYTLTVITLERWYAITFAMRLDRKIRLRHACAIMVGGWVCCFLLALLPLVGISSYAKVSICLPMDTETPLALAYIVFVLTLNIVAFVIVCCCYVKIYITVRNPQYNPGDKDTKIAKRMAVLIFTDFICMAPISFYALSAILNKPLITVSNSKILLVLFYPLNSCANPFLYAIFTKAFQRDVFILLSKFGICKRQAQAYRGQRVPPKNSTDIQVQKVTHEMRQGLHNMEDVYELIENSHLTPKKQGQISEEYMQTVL
How it was run: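 TSHR-HEK293 cells (800/well) plated 18 h, then compounds with Ro20-1724 and TSH at 1.5 ng/mL final, 30 min at room temperature. cAMP quantified by HTRF (cAMP-d2/anti-cAMP-cryptate, 1 h); 15 concentrations in triplicate.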

[5] = qHTS assay to identify small molecule agonists of the estrogen receptor alpha (ER-alpha) signaling pathway in the presence of an antagonist - cell viability counter screen (AID 1259386);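 further: series mostly up to about 92 µM; cells exposed to compounds for 22 h at 37 °C before the viability read; nearly all actives have a fitted effect of over 30% in size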
How it was run: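 Read-out: CellTiter-Fluor fluorescence after 1hr reagent incubation, measured in the same wells as the luciferase readout. VM7Luc4E2 cells were exposed to 15 compound concentrations with 10.0nM ICI-182,780 for 22hr at 37C.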

[6] = target: Progesterone receptor (Homo sapiens) (UniProt P06401); experiment: qHTS assay to identify small molecule agonists of the progesterone receptor (PR) signaling pathway (AID 1346784; calls by dose curve; further: nearly all actives have a fitted effect of over 30% in size)
Sequence of Progesterone receptor (Homo sapiens) (P06401 whole entry, looked up): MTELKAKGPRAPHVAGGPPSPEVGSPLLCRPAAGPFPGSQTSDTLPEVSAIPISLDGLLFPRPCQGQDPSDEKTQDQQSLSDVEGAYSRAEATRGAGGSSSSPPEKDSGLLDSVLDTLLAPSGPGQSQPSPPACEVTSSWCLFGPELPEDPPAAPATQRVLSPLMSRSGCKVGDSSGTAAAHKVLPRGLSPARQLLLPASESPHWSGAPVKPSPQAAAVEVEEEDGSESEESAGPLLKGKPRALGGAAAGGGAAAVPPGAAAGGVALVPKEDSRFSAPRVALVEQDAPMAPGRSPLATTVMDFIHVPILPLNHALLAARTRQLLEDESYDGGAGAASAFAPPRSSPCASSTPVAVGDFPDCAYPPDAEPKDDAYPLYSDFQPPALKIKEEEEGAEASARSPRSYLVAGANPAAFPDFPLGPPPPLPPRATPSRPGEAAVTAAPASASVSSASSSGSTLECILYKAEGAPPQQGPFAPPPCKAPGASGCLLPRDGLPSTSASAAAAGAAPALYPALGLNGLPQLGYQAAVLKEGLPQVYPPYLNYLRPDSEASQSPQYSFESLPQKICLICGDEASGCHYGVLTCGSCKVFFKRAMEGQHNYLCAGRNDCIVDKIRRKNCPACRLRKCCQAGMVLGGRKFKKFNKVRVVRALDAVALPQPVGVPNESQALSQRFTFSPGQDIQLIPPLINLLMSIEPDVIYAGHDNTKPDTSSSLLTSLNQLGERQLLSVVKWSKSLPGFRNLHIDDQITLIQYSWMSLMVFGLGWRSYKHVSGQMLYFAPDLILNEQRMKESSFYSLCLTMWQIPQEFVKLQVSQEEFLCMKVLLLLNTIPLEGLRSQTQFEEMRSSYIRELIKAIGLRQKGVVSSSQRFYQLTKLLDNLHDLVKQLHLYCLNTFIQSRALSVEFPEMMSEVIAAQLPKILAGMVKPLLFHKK
How it was run: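 HEK 293T PR-UAS-bla reporter cells, 2% charcoal-stripped FBS; 6 hr settle at 37C/5% CO2, compound (DMSO) 16 hr, LiveBLAzer B/G FRET substrate 2 hr RT, fluorescence intensity read.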

[7] = target: Progesterone receptor (Homo sapiens) (UniProt P06401); experiment: qHTS assay to identify small molecule antagonists of the progesterone receptor (PR) signaling pathway (AID 1346795; active means well fitted inhibition curve with a large enough effect in the signal ratio in the repeat runs, not every such curve was filed as active; the % refers to the signal ratio)
How it was run: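 Beta-lactamase reporter, HEK293T PR-UAS-bla line; 2% charcoal-stripped FBS; 6 hr pre-incubation, 37C/5% CO2. Compound + R5020 1 nM final, 16 hr. LiveBLAzer B/G FRET substrate, 2 hr RT; fluorescence intensity read.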

[8] = qHTS assay to identify small molecule antagonists of the progesterone receptor (PR) signaling pathway - cell viability counter screen (AID 1346798); further: series mostly up to about 92 µM; nearly all actives have a fitted effect of over 50% in size
How it was run: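 Luminescence readout (CellTiter-Glo, 30 min, RT) of viability in PR-UAS-bla HEK293T cells exposed to compound and R5020 agonist for 16 hr at 37C, 5% CO2; run in the same wells as the beta-lactamase reporter read.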

[9] = qHTS assay to identify small molecule agonists of the progesterone receptor (PR) signaling pathway - cell viability counter screen (AID 1346799; calls by dose curve; further: nearly all actives have a fitted effect of over 45% in size)
How it was run: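 HEK293T PR-UAS-bla, 3,000 cells/well, 2% charcoal-stripped FBS; 6 h settle, compound 16 h at 37C/5% CO2; LiveBLAzer 2 h RT, then CellTiter-Glo 30 min RT, luminescence read.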

[10] = qHTS assay to identify small molecule antagonists of the TGF-beta/Smad signaling pathway - cell viability counter screen (AID 1346824); further: nearly all actives have a fitted effect of over 50% in size
How it was run: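 SBE-bla HEK 293T cells, incubated overnight, then compound plus 0.25 ng/mL TGF-beta1 (stock added) for 5 hr at 37 C. Viability was read in the same wells by CellTiter-Glo luminescence after 30 min at room temperature.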

[11] = qHTS assay to identify small molecule agonists of the TGF-beta/Smad signaling pathway - cell viability counter screen (AID 1346829); further: top concentration of the series differs between compounds; nearly all actives have a fitted effect of over 45% in size
How it was run: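 Compound-treated SBE-bla HEK 293T cells (5 hr, 37 C) were assessed for viability with CellTiter-Glo in parallel with the reporter read.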

[12] = qHTS assay to identify small molecule agonists of the TGF-beta/Smad signaling pathway (AID 1346859; active means well fitted activation curve with a large enough effect in the signal ratio in the repeat runs, not every such curve was filed as active; the % refers to the signal ratio; further: series mostly up to about 77 µM)
How it was run: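 Read-out: fluorescence at 460 and 530 nm (405 nm excitation) after a 2 hr room-temperature incubation with beta-lactamase FRET substrate. SBE-bla HEK 293T cells had been treated with test compounds for 5 hr at 37 C.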

[13] = target: Thyrotropin-releasing hormone receptor (Homo sapiens) (UniProt P34981); experiment: qHTS assay to identify small molecule antagonists of the thyrotropin-releasing hormone receptor (TRHR) signaling pathway (AID 1346877; active means well fitted inhibition curve with a large enough effect in the repeat runs, not every such curve was filed as active; further: series mostly up to about 51 µM)
Sequence of Thyrotropin-releasing hormone receptor (Homo sapiens) (P34981 whole entry, looked up): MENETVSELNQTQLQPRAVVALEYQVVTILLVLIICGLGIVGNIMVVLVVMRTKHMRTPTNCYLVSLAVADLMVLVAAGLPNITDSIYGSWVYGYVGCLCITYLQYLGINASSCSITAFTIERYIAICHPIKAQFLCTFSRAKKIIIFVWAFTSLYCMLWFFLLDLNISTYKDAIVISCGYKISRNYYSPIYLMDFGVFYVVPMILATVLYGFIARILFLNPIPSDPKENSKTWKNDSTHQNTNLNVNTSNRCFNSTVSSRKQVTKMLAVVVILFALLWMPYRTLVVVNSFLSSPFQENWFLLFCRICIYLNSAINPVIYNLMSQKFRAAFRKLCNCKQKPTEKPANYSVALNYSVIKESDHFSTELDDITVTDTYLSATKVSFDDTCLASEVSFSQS
How it was run: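 HEK293/TRHR cells, 18 h, 37 °C; Ca2+ dye 2 h; cpd 5 min RT; TRH 1 nM final; fluorescence read 3 min, 1 s intervals; 15 concs, triplicate.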

[14] = target: Thyrotropin-releasing hormone receptor (Homo sapiens) (UniProt P34981); experiment: qHTS assay to identify small molecule agonists of the thyrotropin-releasing hormone receptor (TRHR) signaling pathway (AID 1346891; calls by dose curve;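 further: HEK293 cells expressing TRHR with calcium dye readout; series mostly up to about 58 µM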)
How it was run: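 HEK293/TRHR cells, 1500 per well, 18 h 37 °C; Ca dye 2 h 37 °C; pin-tool compound addition (agonist mode); kinetic fluorescence 3 min, 1 s reads; 15 concentrations, triplicate.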

[15] = Human pregnane X receptor (PXR) small molecule agonists, qHTS cell viability counter screen (AID 1346977); further: nearly all actives have a fitted effect of over 50% in size
How it was run: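 Fluorescence read-out (CellTiter-Fluor) of viability in PXR-Luc HepG2 cells, multiplexed with the luciferase agonist read. Compounds in DMSO added after 5hr plating; 24hr total exposure at 37C, 5% CO2.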

[16] = Caspase-3/7 induction in HepG2 cells by small molecules, qHTS assay (AID 1346978); further: nearly all actives have a fitted effect of over 15% in size
How it was run: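 Wild-type HepG2 cells, 2,000/well, settled 5 hr at 37 C and 5% CO2, then compound-treated for 17 hr; caspase-3/7 activity read by luminescent Caspase-Glo 3/7 after 30 min at room temperature.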

[17] = Caspase-3/7 induction in CHO-K1 cells by small molecules, qHTS cell viability counter screen (AID 1346979); further: nearly all actives have a fitted effect of over 35% in size
How it was run: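 CHO-K1 wt, 1,500 cells/well; 5hr pre-incubation 37C/5% CO2; compound pin transfer (DMSO); 16hr exposure; CellTiter-Fluor added, 1hr, fluorescence read.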

[18] = Caspase-3/7 induction in CHO-K1 cells by small molecules, qHTS assay (AID 1346980); further: nearly all actives have a fitted effect of over 15% in size
How it was run: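 Wild-type CHO-K1 cells exposed to compounds for 17hr at 37 C, 5% CO2. Caspase-3/7 activity then measured by Caspase-Glo 3/7 luminescence after 30min at room temperature.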

[19] = Caspase-3/7 induction in HepG2 cells by small molecules, qHTS cell viability counter screen (AID 1346981); further: series mostly up to about 92 µM; nearly all actives have a fitted effect of over 30% in size
How it was run: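 Fluorescence read-out of live-cell protease activity (CellTiter-Fluor) after 1 hr with reagent. This was measured in the same wells as the caspase-3/7 luminescence, on HepG2 cells exposed to DMSO-dissolved compounds for 16 hr at 37 C.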

[20] = target: Androgen receptor (Homo sapiens) (UniProt P10275); experiment: qHTS assay to identify small molecule agonists of the androgen receptor (AR) signaling pathway in the presence of an antagonist (AID 1259381; calls by dose curve; further: nearly all actives have a fitted effect of over 15% in size)
Sequence of Androgen receptor (Homo sapiens) (P10275 whole entry, looked up): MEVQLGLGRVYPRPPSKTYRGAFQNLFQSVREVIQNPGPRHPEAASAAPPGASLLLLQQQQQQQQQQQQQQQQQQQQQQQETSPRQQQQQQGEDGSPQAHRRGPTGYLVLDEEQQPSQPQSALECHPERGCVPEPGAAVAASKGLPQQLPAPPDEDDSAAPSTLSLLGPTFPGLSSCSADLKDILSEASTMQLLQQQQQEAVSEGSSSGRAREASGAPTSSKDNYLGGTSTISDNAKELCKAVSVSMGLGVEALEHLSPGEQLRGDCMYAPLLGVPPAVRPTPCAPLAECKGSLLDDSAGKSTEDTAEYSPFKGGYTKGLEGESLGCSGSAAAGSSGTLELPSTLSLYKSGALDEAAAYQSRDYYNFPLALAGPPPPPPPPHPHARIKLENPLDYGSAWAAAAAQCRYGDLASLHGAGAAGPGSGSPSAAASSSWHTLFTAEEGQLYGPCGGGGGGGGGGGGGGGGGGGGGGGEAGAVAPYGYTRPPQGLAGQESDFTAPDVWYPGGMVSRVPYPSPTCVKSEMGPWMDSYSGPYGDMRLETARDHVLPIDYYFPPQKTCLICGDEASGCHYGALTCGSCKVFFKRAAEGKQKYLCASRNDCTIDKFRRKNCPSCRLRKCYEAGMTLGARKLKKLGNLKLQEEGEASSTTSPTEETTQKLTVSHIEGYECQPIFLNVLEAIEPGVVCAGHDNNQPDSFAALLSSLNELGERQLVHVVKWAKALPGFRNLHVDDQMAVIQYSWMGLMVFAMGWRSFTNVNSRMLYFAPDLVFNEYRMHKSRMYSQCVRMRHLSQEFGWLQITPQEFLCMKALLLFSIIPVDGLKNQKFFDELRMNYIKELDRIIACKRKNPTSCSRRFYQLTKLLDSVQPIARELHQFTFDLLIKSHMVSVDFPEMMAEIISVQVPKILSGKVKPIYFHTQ
How it was run: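 Luciferase read-out (ONE-Glo, 30min room temperature) in MDA-kb2 MMTV-reporter cells; agonist mode run in presence of AR antagonist nilutamide, 3.0uM final. Compounds tested as 15-point series, 16hr exposure at 37C, 0% CO2.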

Measured: Potency

C[C@H]1[C@@H](c2ccccc2)NC(=O)N1C
inactive: [1] | [2] | [3] | [4] | [5] | [6] | [7] | [8] | [9] | [10] | [11] | [12] | [13] | [14] | [15] | [16] | [17] | [18] | [19]

CC(C)C1OCCN1CCOC(=O)NCCCCCCNC(=O)OCCN1CCOC1C(C)C (stereo unspecified)
inactive: [20] | [2] | [3] | [4] | [5] | [6] | [7] | [8] | [9] | [10] | [12] | [13] | [14] | [15] | [16] | [17] | [18] | [19]

CCCCC1CCC(O)CC1 (stereo unspecified)
inactive: [20] | [1] | [5] | [6] | [9] | [10] | [11] | [12] | [13] | [14] | [15] | [16] | [17] | [18] | [19]

CC1=C(O)C(=O)C(C)O1 (stereo unspecified)
inactive: [1] | [2] | [3] | [4] | [5] | [6] | [7] | [8] | [9] | [10] | [11] | [12] | [13] | [14] | [15] | [16] | [17] | [18] | [19]

Nc1nnnn1-c1ccccc1
inactive: [1] | [2] | [3] | [4] | [5] | [6] | [7] | [8] | [9] | [10] | [11] | [12] | [13] | [15] | [16] | [17] | [18] | [19]

CC(=O)CCc1ccc(OC(C)=O)cc1
inactive: [1] | [2] | [3] | [4] | [5] | [6] | [7] | [8] | [9] | [10] | [11] | [12] | [15] | [16] | [17] | [18] | [19]

CC(C)NC(=O)c1ccc(C=O)cc1
inactive: [20] | [1] | [3] | [4] | [5] | [6] | [8] | [9] | [10] | [11] | [13] | [14] | [15] | [16] | [17] | [18] | [19]

CN(C)CCOC(=O)C(c1ccccc1)C1(O)CCCC1 (stereo unspecified)
inactive: [1] | [2] | [3] | [4] | [5] | [6] | [7] | [8] | [9] | [10] | [11] | [13] | [14] | [15] | [16] | [17] | [18] | [19]

Cc1ccc(N)cc1S(=O)(=O)O
inactive: [1] | [2] | [3] | [4] | [5] | [6] | [7] | [8] | [9] | [10] | [11] | [12] | [15] | [16] | [17] | [18] | [19]

CC(Oc1cc(Cl)ccc1Cl)C(=O)O (stereo unspecified)
inactive: [20] | [1] | [5] | [8] | [9] | [10] | [11] | [12] | [13] | [15] | [16] | [17] | [18]

CC1OCCC1=O (stereo unspecified)
inactive: [1] | [2] | [3] | [4] | [5] | [6] | [7] | [8] | [9] | [10] | [11] | [12] | [13] | [15] | [16] | [17] | [18] | [19]

CC(C)(CO)C(O)C(=O)NCCCO (stereo unspecified)
inactive: [1] | [2] | [3] | [4] | [5] | [6] | [7] | [8] | [9] | [10] | [11] | [12] | [15] | [16] | [17] | [18] | [19]

CCOc1cccc(N)c1
inactive: [1] | [2] | [3] | [4] | [5] | [6] | [7] | [8] | [9] | [10] | [11] | [12] | [14] | [15] | [16] | [17] | [18] | [19]

CC(=O)c1cc(C)oc1C
inactive: [20] | [1] | [5] | [6] | [7] | [8] | [9] | [10] | [11] | [12] | [13] | [14] | [15] | [16] | [17] | [18] | [19]

CC(=O)C1C(=O)C=C(C)OC1=O (stereo unspecified)
inactive: [1] | [2] | [3] | [4] | [5] | [6] | [7] | [9] | [10] | [11] | [12] | [13] | [14] | [15] | [16] | [17] | [18] | [19]

CN(C)C(C)(C)CO
inactive: [1] | [2] | [3] | [4] | [5] | [6] | [7] | [8] | [9] | [11] | [12] | [14] | [15] | [16] | [17] | [18] | [19]
